Among the data in PubChem BioAssay AID1490 (National Center for Advancing Translational Sciences (NCATS), 2009) are largest response in the series, negative = inhibition and Potency values, retold here.

Structures are written as SMILES. Screen size: about 310,000 compounds; about 11,000 (3.5%) were called active. About 4% were inconclusive and are not listed. This excerpt belongs to a sample that is enriched for actives. A number with no mark means an inactive call. Calls come from the whole dose curve; as a rule, active = well fitted inhibition curve with a large enough effect; inconclusive = small, poorly fitted or top-dose-only effect, or another doubt; inactive = no such curve, though single readings can be large or run the other way.
Potency is the fitted concentration of half-maximal effect.

This experiment has as its target 4'-phosphopantetheinyl transferase ffp (Bacillus subtilis) (UniProt Q9F4F7). The experiment is described as follows: qHTS Assay for Inhibitors of Bacillus subtilis Sfp phosphopantetheinyl transferase (PPTase).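 For largest response in the series, negative = inhibition: 0% = enzyme reaction without inhibitor and -100% = no enzyme wells.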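 Note: the enzyme is Sfp with the accession as filed and its product quenches rhodamine fluorescence.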 The settings on record: Biochemical Sfp PPTase activity. Put shortly: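 Buffer: 50 mM Hepes-Na pH 7.6, 10 mM MgCl2, 0.01% Nonidet P-40, 0.01% BSA. Enzyme 15 nM, pre-exposed to compound 15 min; substrates then added and fluorescence change tracked over 30 min.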
Background: Quantitative high-throughput screening tests each substance at several concentrations.
As for `N#CC1=C(N)Oc2n[nH]c(CSc3ccccc3)c2C12C(=O)Nc1ccccc12` (stereo not drawn), the largest response in the series, negative = inhibition is 17.6%.

As to `CCOc1ccc(N/C=C/C(=O)c2cc(OC)c(OC)c(OC)c2)cc1`, the largest response in the series, negative = inhibition was -7.21%.

As to `S=c1nccc(-c2cc(Cl)sc2Cl)[nH]1`, the Potency was 79.4 µM (active).

Consider `CN(CC1CCCO1)S(=O)(=O)c1ccc(C(=O)Nc2ccc([N+](=O)[O-])cc2)cc1` (stereo not drawn), for which the largest response in the series, negative = inhibition was -10.7%.

For the molecule `O=C(N/N=C/C=C/c1ccco1)c1cccs1`, the Potency is 10 µM (active).

Take `O=C(CSc1ccc(-c2ccc(F)cc2)nn1)Nc1ccc2c(c1)OCCO2`: the largest response in the series, negative = inhibition is -25.1%.

Turning to `CCOC(=O)c1cnc(SCC(=O)NCc2ccco2)nc1N`, the largest response in the series, negative = inhibition is -17.3%.

Take `Cc1c(C=O)c2ccccc2n1CCOc1ccccc1`: the largest response in the series, negative = inhibition is -1.13%.

Regarding `COc1ccc(C(=O)O/N=C(\N)Cc2ccc(Cl)cc2Cl)cc1OC`, the largest response in the series, negative = inhibition is 0.628%.

In the case of `CCCCNC(=O)c1ccccc1NC(=O)c1ccccc1N(C)S(C)(=O)=O`, the Potency is 50.1 µM (active).

Turning to `CC/C=C\C/C=C\C/C=C\C/C=C\C/C=C\C/C=C\CCC(=O)NC(C)C(=O)O` (stereo not drawn), the largest response in the series, negative = inhibition is -29.1%.

On to `S=C(c1ccc(-c2ccccc2)o1)N1CCCCC1`, for which the Potency was 8.91 µM (active).

For the molecule `COc1ccc(C(=O)Nc2ccc(NC(=O)C(C)C)nc2)cc1`, the largest response in the series, negative = inhibition was 27.7%.

As to `O=C(Nc1cc(C(F)(F)F)ccc1Cl)c1cc(C2CC2)on1`, the largest response in the series, negative = inhibition is 15.4%.

As for `CCOc1ccc(NC(=S)NC(=O)/C=C/c2ccc(OC)cc2)c([N+](=O)[O-])c1`, the Potency is 70.8 µM (active).

Take `CCc1nonc1NC(=O)c1oc2ccc(Cl)cc2c1C`: the largest response in the series, negative = inhibition was -4.03%.

With `Oc1c(C(c2ccco2)N2CCC3(CC2)OCCO3)sc2ncnn12` (stereo not drawn), the Potency is 28.2 µM (active).

As to `O=C(NCCc1ccccc1Cl)C1CCC(=O)N(CCCc2ccccc2)C1` (stereo not drawn), the largest response in the series, negative = inhibition was -2.68%.

On to `O=C(Nn1cnnc1)c1ccc([N+](=O)[O-])cc1`, for which the largest response in the series, negative = inhibition was 13.2%.

Take `CC(C)[C@H](NC(=O)N1CCn2c1nc1ccccc12)C(=O)NCCc1ccccc1`: the largest response in the series, negative = inhibition is 3.48%.

As for `CCOC(=O)c1ccc(NC(=O)CNC(=O)c2ccco2)cc1`, the largest response in the series, negative = inhibition is 7.8%.

Take `S=C(NCc1ccco1)NCc1ccccc1Cl`: the largest response in the series, negative = inhibition is 8.59%.

Consider `C=CCOc1ccc(/C=C/C(=O)OCC(=O)NC2CCCCCC2)cc1`, for which the largest response in the series, negative = inhibition was 16.7%.

In the case of `Cc1ccccc1NC(=O)c1cc(S(=O)(=O)Nc2cccc(C(=O)O)c2)ccc1Cl`, the largest response in the series, negative = inhibition is 17.9%.

Take `O=c1[nH]c2ccccc2n2c(-c3ccccc3)nnc12`: the Potency was 1.26 µM (active).

On to `Cc1cc(C)n(-c2ccc3nncn3n2)n1`, for which the largest response in the series, negative = inhibition is 10.3%.

As for `Cn1c(N)c(C(=O)COC(=O)c2cc(C(F)(F)F)nc3c(C(F)(F)F)cccc23)c(=O)n(C)c1=O`, the largest response in the series, negative = inhibition is 13.8%.

Regarding `S=c1ccc2ccccc2[nH]1`, the largest response in the series, negative = inhibition was -21.1%.

In the case of `CCN1C(=O)/C(=c2\s/c(=C3\Sc4ccccc4N3C)c(=O)n2C)N(C)C1=S`, the largest response in the series, negative = inhibition is 1.11%.

For `CCc1ccnc(NC(=O)Nc2ccc(OCc3ccccc3)cc2)c1`, the largest response in the series, negative = inhibition was -0.979%.

`CC(C)(C)c1cc[n+](-c2[nH]c(=O)sc2/C=N/N=C(\[O-])c2ccccc2)cc1`: the largest response in the series, negative = inhibition is -4.09%.

On to `COc1cc(OC)c(NS(=O)(=O)c2cn(C)cn2)cc1Cl`, for which the largest response in the series, negative = inhibition is 14.3%.

In the case of `Cc1cccn2c(=O)c(C=O)c(Nc3ccc(S(N)(=O)=O)cc3)nc12`, the largest response in the series, negative = inhibition is 12.7%.

For `CCN(CC)CCCNC(=O)c1c(O)c2cc(F)cc3c2n(c1=O)C(C)CC3` (stereo not drawn), the largest response in the series, negative = inhibition was 2.11%.

With `Cn1nnc(NC(=S)NC(=O)c2ccccc2)n1`, the Potency is 35.5 µM (active).

With `O=C(CCCN1C(=O)/C(=C\c2ccccc2)SC1=S)Nc1ccccc1O`, the largest response in the series, negative = inhibition was 17.9%.

Turning to `CCOC(=O)CC1=CC(=O)Nc2ccccc2N1`, the largest response in the series, negative = inhibition is -6.73%.

In the case of `CC(C)N(C(=O)c1ccc(-c2ccccc2F)cc1)C(C)C`, the largest response in the series, negative = inhibition is -2.72%.

Consider `COCCCNC(=O)C1CC(=O)N(CCc2ccccc2)C1` (stereo not drawn), for which the largest response in the series, negative = inhibition is 9.12%.

For `C/C(=C\c1ccccc1)C1NC(=O)c2c(sc3c2CCCC3)N1` (stereo not drawn), the largest response in the series, negative = inhibition was -9.45%.

For `CCC(CC)c1nnc(NC(=O)C2CCN(C(=O)c3ccco3)CC2)s1`, the Potency was 39.8 µM (active).

As for `CCc1ccc2nc(N(CCCN(C)C)C(=O)c3ccc4c(c3)OCCO4)sc2c1`, the largest response in the series, negative = inhibition was -7.75%.

Take `O=S(=O)(c1ccc(-c2ccno2)s1)N1CCCCC1`: the largest response in the series, negative = inhibition is 11.8%.

For `COc1ccc(Cl)cc1S(=O)(=O)N1CCN(CC(=O)C(C)(C)C)CC1`, the largest response in the series, negative = inhibition was 7.95%.

As to `Cc1ccc(Cn2cc(C(=O)NN)c(=O)c3ccc(F)cc32)cc1`, the largest response in the series, negative = inhibition is 10.7%.

With `O=C(O)c1c(NC(=O)N2CCCC2)sc2c1CCCC2`, the largest response in the series, negative = inhibition is -9.57%.

For the molecule `Cc1ccc(OCCCn2c(=O)oc3ccccc32)cc1`, the largest response in the series, negative = inhibition is -10.3%.

As to `CN(C)CCCN(C(=O)c1ccc(S(=O)(=O)N2CCCCCC2)cc1)c1nc2ccc(Br)cc2s1`, the Potency was 50.1 µM (active).
